# Test results as given in PubChem BioAssay (NCATS).
# Several values for one entry are separate records, joined by “and”; a condition that tells them apart may be missing. Equal entries are not always repeated. Inconclusive results are not listed. Activity calls are given as the source filed them. Calls follow the shape of the dose curve; as a rule, active = well fitted curve in the direction sought with a large enough effect; inconclusive = small, poorly fitted or top-dose-only effect, or another doubt; inactive = no such curve, though single readings can be large; an effect the other way counts as inactive or inconclusive.
# Target: Cellular tumor antigen p53 (Homo sapiens) (UniProt P04637)
# Sequence (P04637 whole entry, looked up): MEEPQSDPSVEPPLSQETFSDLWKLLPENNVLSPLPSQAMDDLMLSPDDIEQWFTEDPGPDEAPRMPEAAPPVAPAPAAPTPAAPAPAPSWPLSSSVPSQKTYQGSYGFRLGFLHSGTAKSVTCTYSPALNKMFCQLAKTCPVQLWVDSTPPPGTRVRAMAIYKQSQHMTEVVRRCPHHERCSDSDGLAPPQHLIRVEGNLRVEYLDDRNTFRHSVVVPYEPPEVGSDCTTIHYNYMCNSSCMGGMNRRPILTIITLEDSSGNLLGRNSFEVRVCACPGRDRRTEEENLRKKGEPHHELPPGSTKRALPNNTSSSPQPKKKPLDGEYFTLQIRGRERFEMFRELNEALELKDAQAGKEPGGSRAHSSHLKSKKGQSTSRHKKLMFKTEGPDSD
# Experiment: Primary qHTS for small molecule compounds that upregulate eGFP-tagged delta133p53alpha (in N-terminal) cells. (AID 2060322);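 also: 0% = DMSO vehicle and 100% = reference activator; nearly all actives have a fitted effect of over 75% in size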
# Settings: NCI-H358 eGFP-delta133p53alpha fluorescence, 24 h; activation: active compounds read high
# Summary of the method: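 NCI-H358 cells pre-induced 24 h with 10 ng/ml doxycycline to express N-terminal eGFP-delta133p53alpha, then dosed 24 h at 37C without doxycycline; fixed, Hoechst-stained, GFP intensity by laser scanning cytometry, normalized to DMSO (0%) and 57.5 uM 5-azacytidine (100%).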
row,Compound,activation
1,Nc1c(S(=O)(=O)O)cc(Nc2ccc(Nc3nc(Cl)nc(Nc4ccc(S(=O)(=O)O)cc4)n3)c(S(=O)(=O)O)c2)c2c1C(=O)c1ccccc1C2=O,-2.44% (inactive)
2,CNCCNS(=O)(=O)c1cccc2cnccc12,-55.4% (inactive)
3,Nc1ncnc2c1ncn2[C@@H]1O[C@H](COP(=O)(O)OP(=O)(O)OP(=O)(O)OP(=O)(O)OC[C@@H]2O[C@H](n3cnc4c(N)ncnc43)[C@@H](O)[C@H]2O)[C@@H](O)[C@H]1O,-42.2% (inactive)
4,C=CCN1CCc2c(cc(O)c(O)c2Br)[C@@H](c2ccccc2)C1,-46.3% (inactive)
5,OCCN1CCN(CC/C=C2/c3ccccc3Sc3ccc(C(F)(F)F)cc32)CC1,-48.7% (inactive)
6,CC(N)=NCCCC[C@@H](N)C(=O)O,-1.95% (inactive)
7,CCCCCCCCCCCCCCCCCC(=O)OC(CC(=O)O)C[N+](C)(C)C (stereo not given),-37.9% (inactive)
8,Cc1cc2c(cc1Cl)N(C(=O)Nc1ccnc3ccccc13)CC2,4.1% (inactive)
9,CN(C)CCCc1cc(C(=O)Nc2ccc(-c3ccncc3)cc2)ccc1O,-14.9% (inactive)
10,COc1cc2c(cc1OC)-c1cc(=Nc3c(C)cc(C)cc3C)n(C)c(=O)n1CC2,-30.7% (inactive)
11,NC(Cc1cccc(-c2ccccc2CP(=O)(O)O)c1)C(=O)O (stereo not given),5.19% (inactive)
12,O=C(O)Cc1c[nH]c2ccc(O)cc12,8.12% (inactive)
13,Oc1cc2c(c(Cl)c1O)CCNCC2c1ccccc1 (stereo not given),-28% (inactive)
14,COc1ccc(NC(=O)c2ccc(-c3ccc(-c4noc(C)n4)cc3C)cc2)cc1N1CCN(C)CC1,-47.1% (inactive)
15,Nc1ncnc2c1ncn2C1CCCC1,-5.11% (inactive)
16,O=C(CCc1ccncc1)NNC(=O)N1Cc2ccccc2Oc2ccc(Cl)cc21,-9.58% (inactive)
17,COC(=O)[C@H]1[C@H]2C[C@H]3c4[nH]c5ccccc5c4CCN3C[C@H]2CC[C@@H]1O,-1.08% (inactive)
18,CCNC(=O)[C@H]1O[C@@H](n2cnc3c(N)nc(NCCc4ccc(CCC(=O)O)cc4)nc32)[C@H](O)C1O (stereo not given in full),-0.799% (inactive)
19,NCCCNCCCCNCCCN,-8.4% (inactive)
20,CC(N)(Cc1ccc(O)c(O)c1)C(=O)O (stereo not given),-16.9% (inactive)

row,Compound,activation
1,CNCC(O)c1ccc(O)c(O)c1 (stereo not given),7.34% (inactive)
2,N=C(N)SCCc1cnc[nH]1,-28.5% (inactive)
3,CCCCCCCCCC[Si](C)(C)CCC(=O)NC(Cc1ccc(C)cc1)c1ccccc1 (stereo not given),-9.05% (inactive)
4,CCN(CC)CCNC(=O)c1ccc(NS(C)(=O)=O)cc1,-1.7% (inactive)
5,CCCC[C@@]1(C2CCCC2)Cc2cc(OCC(=O)O)c(Cl)c(Cl)c2C1=O,-7.36% (inactive)
6,CN1CCc2cccc3c2C1Cc1ccc(O)c(O)c1-3 (stereo not given),49.9% (inactive)
7,Clc1ccc(N2CCN(Cc3c[nH]c4ncccc34)CC2)cc1,-17.7% (inactive)
8,CN1C2CCC1CC(OC(=O)C(O)c1ccccc1)C2 (stereo not given),8.16% (inactive)
9,COCCOc1cc2ncnc(Cl)c2cc1OCCOC,-22.2% (inactive)
10,O=C(CCCN1CCC(O)(c2cccc(C(F)(F)F)c2)CC1)c1ccc(F)cc1,13.4% (inactive) and 14.3% (inactive)
11,CCOC(=O)C1=C(C)NC(C)=C(C(=O)OC)C1c1cccc([N+](=O)[O-])c1 (stereo not given),-7.72% (inactive)
12,Cc1cccc(C(=O)NCN2CCN(c3ccccc3C#N)CC2)c1,-16.7% (inactive)
13,COc1ccc(CCN(C)CCc2ccc(OC)c(OC)c2)cc1OC,-16.8% (inactive)
14,[N-]=[N+]=Nc1ccc(C(=O)CSC[C@H](NC(=O)CC[C@H](N)C(=O)O)C(=O)NCC(=O)O)cc1,-38.2% (inactive)
15,c1cc(CN2CCCCC2)cc(OCCCNc2nc3ccccc3s2)c1,20.9% (inactive) and -10.6% (inactive)
16,NO,-15.6% (inactive)
17,O=c1cc(O)cc(/C=C/c2ccc(O)c(O)c2)o1,-54.7% (inactive)
18,CNc1cc(NS(=O)(=O)c2ccc(N)cc2)nc(NC)n1,-5.43% (inactive)
19,CC(C)COC(=O)OCN1C(=O)CN(CCN2CC(=O)N(COC(=O)OCC(C)C)C(=O)C2)CC1=O,-13.5% (inactive)
20,N[C@@H](CS(=O)O)C(=O)O,-27.4% (inactive)

# Target: Cellular tumor antigen p53 (Homo sapiens) (UniProt P04637)
# Experiment: Primary qHTS for small molecule compounds that upregulate eGFP-tagged delta133p53alpha (in C-terminal) cells. (AID 2060324);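 also: 0% = DMSO wells and 100% = 57.5 µM 5-azacytidine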
# Settings: NCI-H358 delta133p53alpha-eGFP (C-terminal tag), GFP fluorescence imaging, 24 h; series mostly up to 57.5 µM; GFP increase (activation): at the top concentration
# Summary of the method: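 NCI-H358 cells with doxycycline-inducible D133p53a-eGFP (C-terminal tag), pre-induced 24 h with 100 ng/ml doxycycline, plated 800/well in doxycycline-free medium and treated 24 h at 37 °C with compound titrations. Cells were then fixed and Hoechst-stained, and GFP intensity was read by laser scanning cytometry.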
row,Compound,GFP increase (activation)
1,Nc1c(S(=O)(=O)O)cc(Nc2ccc(Nc3nc(Cl)nc(Nc4ccc(S(=O)(=O)O)cc4)n3)c(S(=O)(=O)O)c2)c2c1C(=O)c1ccccc1C2=O,-7.14% (inactive)
2,CNCCNS(=O)(=O)c1cccc2cnccc12,22% (inactive)
3,Nc1ncnc2c1ncn2[C@@H]1O[C@H](COP(=O)(O)OP(=O)(O)OP(=O)(O)OP(=O)(O)OC[C@@H]2O[C@H](n3cnc4c(N)ncnc43)[C@@H](O)[C@H]2O)[C@@H](O)[C@H]1O,12.3% (inactive)
4,C=CCN1CCc2c(cc(O)c(O)c2Br)[C@@H](c2ccccc2)C1,2.81% (inactive)
5,OCCN1CCN(CC/C=C2/c3ccccc3Sc3ccc(C(F)(F)F)cc32)CC1,-5.09% (inactive)
6,CC(N)=NCCCC[C@@H](N)C(=O)O,-6.52% (inactive)
7,CCCCCCCCCCCCCCCCCC(=O)OC(CC(=O)O)C[N+](C)(C)C (stereo not given),-8.48% (inactive)
8,Cc1cc2c(cc1Cl)N(C(=O)Nc1ccnc3ccccc13)CC2,-0.953% (inactive)
9,CN(C)CCCc1cc(C(=O)Nc2ccc(-c3ccncc3)cc2)ccc1O,2.78% (inactive)
10,COc1cc2c(cc1OC)-c1cc(=Nc3c(C)cc(C)cc3C)n(C)c(=O)n1CC2,-8.84% (inactive)
11,NC(Cc1cccc(-c2ccccc2CP(=O)(O)O)c1)C(=O)O (stereo not given),-5.8% (inactive)
12,O=C(O)Cc1c[nH]c2ccc(O)cc12,-5.53% (inactive)
13,Oc1cc2c(c(Cl)c1O)CCNCC2c1ccccc1 (stereo not given),0.0208% (inactive)
14,COc1ccc(NC(=O)c2ccc(-c3ccc(-c4noc(C)n4)cc3C)cc2)cc1N1CCN(C)CC1,16.2% (inactive)
15,Nc1ncnc2c1ncn2C1CCCC1,-2.18% (inactive)
16,O=C(CCc1ccncc1)NNC(=O)N1Cc2ccccc2Oc2ccc(Cl)cc21,-8.83% (inactive)
17,COC(=O)[C@H]1[C@H]2C[C@H]3c4[nH]c5ccccc5c4CCN3C[C@H]2CC[C@@H]1O,-6.39% (inactive)
18,CCNC(=O)[C@H]1O[C@@H](n2cnc3c(N)nc(NCCc4ccc(CCC(=O)O)cc4)nc32)[C@H](O)C1O (stereo not given in full),-0.601% (inactive)
19,NCCCNCCCCNCCCN,-11.6% (inactive)
20,CC(N)(Cc1ccc(O)c(O)c1)C(=O)O (stereo not given),-6.11% (inactive)

row,Compound,GFP increase (activation)
1,CNCC(O)c1ccc(O)c(O)c1 (stereo not given),-8.66% (inactive)
2,N=C(N)SCCc1cnc[nH]1,-6.55% (inactive)
3,CCCCCCCCCC[Si](C)(C)CCC(=O)NC(Cc1ccc(C)cc1)c1ccccc1 (stereo not given),-0.116% (inactive)
4,CCN(CC)CCNC(=O)c1ccc(NS(C)(=O)=O)cc1,-7.31% (inactive)
5,CCCC[C@@]1(C2CCCC2)Cc2cc(OCC(=O)O)c(Cl)c(Cl)c2C1=O,-0.342% (inactive)
6,CN1CCc2cccc3c2C1Cc1ccc(O)c(O)c1-3 (stereo not given),13.1% (inactive)
7,Clc1ccc(N2CCN(Cc3c[nH]c4ncccc34)CC2)cc1,21.1% (inactive)
8,CN1C2CCC1CC(OC(=O)C(O)c1ccccc1)C2 (stereo not given),-8.73% (inactive)
9,COCCOc1cc2ncnc(Cl)c2cc1OCCOC,3.65% (inactive)
10,O=C(CCCN1CCC(O)(c2cccc(C(F)(F)F)c2)CC1)c1ccc(F)cc1,9.56% (inactive)
11,CCOC(=O)C1=C(C)NC(C)=C(C(=O)OC)C1c1cccc([N+](=O)[O-])c1 (stereo not given),6.21% (inactive)
12,Cc1cccc(C(=O)NCN2CCN(c3ccccc3C#N)CC2)c1,-0.585% (inactive)
13,COc1ccc(CCN(C)CCc2ccc(OC)c(OC)c2)cc1OC,3.02% (inactive)
14,[N-]=[N+]=Nc1ccc(C(=O)CSC[C@H](NC(=O)CC[C@H](N)C(=O)O)C(=O)NCC(=O)O)cc1,-15.5% (inactive)
15,c1cc(CN2CCCCC2)cc(OCCCNc2nc3ccccc3s2)c1,6.51% (inactive)
16,NO,-7.17% (inactive)
17,O=c1cc(O)cc(/C=C/c2ccc(O)c(O)c2)o1,-0.873% (inactive)
18,CNc1cc(NS(=O)(=O)c2ccc(N)cc2)nc(NC)n1,-1.18% (inactive)
19,CC(C)COC(=O)OCN1C(=O)CN(CCN2CC(=O)N(COC(=O)OCC(C)C)C(=O)C2)CC1=O,-0.173% (inactive)
20,N[C@@H](CS(=O)O)C(=O)O,-7.86% (inactive)
